hERG WT inh = qHTS for Inhibitors of KCHN2 3.1: Wildtype qHTS. Voltage-gated inwardly rectifying potassium channel KCNH2 (Homo sapiens), Q12809. U2OS, BacMam KCNH2, thallium flux FluxOr; active compounds read low. activity change, % at 1.84 µM. 340,000 tested, 0.37% active;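 active = maximum activity change below -70%; inconclusive = maximum activity change between -70% and -50%; inactive = maximum activity change above -50%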; also: % is scaled to controls: 0 for no effect and ±100 for the full control effect
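U2OS cells transduced with wild-type KCNH2 virus are loaded with FluxOr dye for 45 min, and thallium flux is measured in kinetic reads before and after stimulation buffer. Rate constants are normalized to DMSO controls.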
uPA generation = qHTS for Inhibitors of Cell Surface uPA Generation | cell surface uPA generation assay, qHTS | Potency, µM (top dose mostly 38.3 µM), for inactives: at the top dose activity change, negative = inhibition, hits mostly inhibitors | 330,000 tested, 0.31% active | AID 540303, 2011; active = well fitted inhibition curve with a large enough effect; inconclusive = small, poorly fitted or top-dose-only effect; inactive = no such curve, though single readings can be large or run the other way; tested in mouse RAW 264.7 cells; also: potency is read from the fitted curve at half-maximal effect; % is scaled to controls: 0 for no effect and ±100 for the full control effect; nearly all actives have a fitted effect of over 55% in size
KCNH2 3.1 inh = qHTS for Inhibitors of KCHN2 3.1: Mutant qHTS | activity change, % (tested at about 1.8 µM) | 340,000 tested, 0.95% active | U2OS KCNH2 3.1, thallium flux FluxOr; active compounds read low | AID 720553, 2013;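 active = maximum activity change below -70%; inconclusive = maximum activity change from -70% to -50%; inactive = maximum activity change above -50%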;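 also: thallium influx rate constant from kinetic fluorescence after stimulation buffer; % is scaled to controls: 0 for no effect and ±100 for the full control effect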
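Channel expression came from 3.1 mutant virus (1.77 x 10^8 /mL) applied to suspended U2OS cells for 4 h. Flux was tracked with FluxOr dye plus Red40 quencher, and kinetic rate constants normalized to controls.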
S-ASM inh = Inhibitors of Secretory Acid Sphingomyelinase (S-ASM): qHTS. placental ASM, HMU-PC fluorogenic substrate, 60 min. Potency, µM (titrated, usually from 57.5 µM), for the others: at the top dose activity change, negative = inhibition, actives largely listed as inhibitors. AID 504937, 2011. 340,000 tested, 0.006% active; also: potency is read from the fitted curve at half-maximal effect
Target sequence (P17405 47-631 limits assumed): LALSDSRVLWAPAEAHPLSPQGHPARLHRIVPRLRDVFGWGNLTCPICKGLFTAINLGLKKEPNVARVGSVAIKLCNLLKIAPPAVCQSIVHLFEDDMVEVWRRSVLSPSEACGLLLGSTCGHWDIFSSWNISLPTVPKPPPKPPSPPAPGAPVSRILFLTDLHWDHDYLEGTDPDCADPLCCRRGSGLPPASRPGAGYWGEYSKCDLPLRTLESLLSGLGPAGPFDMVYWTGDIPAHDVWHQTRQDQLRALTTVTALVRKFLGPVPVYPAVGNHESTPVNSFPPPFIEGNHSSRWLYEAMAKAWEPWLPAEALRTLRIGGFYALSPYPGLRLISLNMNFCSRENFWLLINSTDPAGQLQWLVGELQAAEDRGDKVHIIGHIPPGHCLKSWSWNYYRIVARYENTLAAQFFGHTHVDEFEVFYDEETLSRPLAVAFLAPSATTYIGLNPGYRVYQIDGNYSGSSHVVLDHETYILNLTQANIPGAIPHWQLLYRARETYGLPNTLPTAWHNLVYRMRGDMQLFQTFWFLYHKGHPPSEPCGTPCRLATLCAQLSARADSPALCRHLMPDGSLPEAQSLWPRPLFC
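Steps: dispense placental human ASM, pin compound, wait 10 min at room temperature, add HMU-PC0 substrate at 9 uM final, incubate 60 min at 37 °C, add stop solution raising pH to 10, read fluorescence.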
MmCpn inh = Inhibitors of TCP-1 ring complex (TRiC) of Methanococcus maripaludis (MmCpn): qHTS. purified Mm-Cpn ATPase, ADP Transcreener TR-FRET. 330,000 tested, 0.031% active. Potency, µM (doses to about 76.9 µM), for inactives: at the highest dose activity, negative = inhibition, most hits filed as inhibitors. Chaperonin Mm-Cpn (Methanococcus maripaludis). AID 504842, 2011; also: potency is read from the fitted curve at half-maximal effect; % is scaled to controls: 0 for no effect and ±100 for the full control effect; nearly all actives have a fitted effect of over 80% in size
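Purified archaeal chaperonin (25 nM final) was preincubated with compound for 10 min at 37°C, then ATP (10 uM final) was added for 30 min at 37°C in Tris pH 7.4/KCl/MgCl2/DTT buffer. ADP was quantified by HTRF Transcreener TR-FRET.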
p53 reactivation = qHTS assay for re-activators of p53 using a Luc reporter. H1299 p53-A138V BP100-luciferase reporter, luminescence, 24 h. Potency, µM (top dose mostly 92.2 µM), for the others: top-dose activity change, positive = activation, hits mostly activators. 320,000 tested, 0.063% active; also: potency is read from the fitted curve at half-maximal effect; % of control where 0% means no effect; nearly all actives have a fitted effect of over 45% in size
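p53-null H1299 cells stably carrying temperature-sensitive p53-A138V and a BP100-luciferase reporter were pinned with compounds (4-point, 1:5 series) and held 24 hrs at 37 deg C. Luminescence was read 10 min after detection reagent.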
The depositor's hits bear a star. Hits are enriched below; roughly 1.4% of the tested compounds scored in any of these assays. Unless noted, calls follow the shape of the dose curve; as a rule, active = well fitted curve in the direction sought with a large enough effect; inconclusive = small, poorly fitted or top-dose-only effect, or another doubt; inactive = no such curve, though single readings can be large; an effect the other way counts as inactive or inconclusive.

For Cc1ccc(N2C(=O)NC(=O)/C(=C/C=C/c3ccco3)C2=O)cc1 the results were hERG WT inh 5.9, uPA generation -14.3%, KCNH2 3.1 inh -1.2, S-ASM inh 3.3%, MmCpn inh 0.3% and p53 reactivation -48.2%.
`O=C(CN1CCOCC1)NCC(=O)Nc1ccc(Br)cc1C(=O)c1ccccc1` gave hERG WT inh -7.8, KCNH2 3.1 inh -2.9, S-ASM inh -0.1%, MmCpn inh 2.3% and p53 reactivation 2.3%.
`CCc1ccc(N2C(=O)NC(=O)/C(=C\C=C\c3ccco3)C2=O)cc1` gave hERG WT inh -2.0, uPA generation 8.91µM*, KCNH2 3.1 inh 1.3, S-ASM inh -2.7%, MmCpn inh -0.2% and p53 reactivation -15.0%.
Screening CS(=O)(=O)c1ccc(C2=C(CNC(=O)c3cccs3)[C@H]3CC[C@@H](C2)N3Cc2ccco2)cc1 returned hERG WT inh -41.4 and KCNH2 3.1 inh -93.8*.
O=C(NCc1ccccc1)c1onc(CSc2ccccc2)c1C(=O)NCC1CC1 was read as hERG WT inh -12.8, uPA generation inconclusive, KCNH2 3.1 inh -0.9, S-ASM inh -0.8%, MmCpn inh -0.4% and p53 reactivation -0.2%.
`Cc1cc(C)c(NC(=O)C2CC3CCC2C3)c(C)c1` (stereo unspecified) gave hERG WT inh -3.2, uPA generation inconclusive, KCNH2 3.1 inh -17.0, S-ASM inh -1.8% and MmCpn inh -1.8%.
`COc1ccc2[nH]c(C)c(CCNCc3cc(OC)c(OC)c(OC)c3)c2c1` gave hERG WT inh -10.2, uPA generation -5.3%, KCNH2 3.1 inh -3.1, S-ASM inh 4.4%, MmCpn inh -1.0% and p53 reactivation 4.2%.
For CCOC(=O)C1CCN(Cc2ccc(Cl)nc2)CC1 the results were hERG WT inh -74.5*, uPA generation 0.7%, KCNH2 3.1 inh -3.1, S-ASM inh 2.4%, MmCpn inh 3.3% and p53 reactivation 1.9%.
Screening O=[N+]([O-])c1ccc(CN2CCN(c3ccc(Cl)cc3)CC2)o1 returned hERG WT inh 7.6, uPA generation -1.9%, KCNH2 3.1 inh 5.7, S-ASM inh -3.1%, MmCpn inh -2.8% and p53 reactivation inconclusive.
For COc1cc2c(c(OC)c1OC)-c1ccc(O)c(=O)cc1[C@@H](NC(C)=O)CC2 the results were hERG WT inh -2.6, uPA generation 8.91µM*, KCNH2 3.1 inh 13.8, S-ASM inh 8.6%, MmCpn inh -3.7% and p53 reactivation 18.0%.
For O=[N+]([O-])c1ccc(N2CCN(C(=S)NCc3ccc(Cl)cc3)CC2)cc1 the results were hERG WT inh -25.7, uPA generation inconclusive, KCNH2 3.1 inh -93.2*, S-ASM inh -17.6%, MmCpn inh -4.9% and p53 reactivation -1.9%.
Screening O=C(NCC1=C(c2ccc3ccccc3c2)C[C@@H]2CC[C@H]1N2Cc1ccco1)c1ccc([N+](=O)[O-])cc1 returned hERG WT inh -40.7 and KCNH2 3.1 inh -98.9*.
For O=C1NC(=O)C(=Cc2csc3ccccc23)C(=O)N1 the results were hERG WT inh -208.9*, uPA generation -0.8%, KCNH2 3.1 inh -180.3*, S-ASM inh -1.6%, MmCpn inh -18.0% and p53 reactivation 2.0%.
`N#Cc1cc(F)c(N2CCNCC2)cc1Cl` gave hERG WT inh -0.9, uPA generation 0.8%, KCNH2 3.1 inh -9.3, S-ASM inh 3.8%, MmCpn inh -0.8% and p53 reactivation -1.7%.
Screening CCOC(=O)C1CCCN(Cc2ccc(-c3ccccc3)cc2)C1 (stereo unspecified) returned hERG WT inh 14.8, uPA generation -23.6%, KCNH2 3.1 inh -44.4, S-ASM inh 0.6%, MmCpn inh 0.2% and p53 reactivation inconclusive.
Screening CS(=O)(=O)c1ccc(C2=C(CNC(=O)c3cccs3)[C@H]3CC[C@@H](C2)N3Cc2ccccc2)cc1 returned hERG WT inh inconclusive and KCNH2 3.1 inh -0.7.
CCN(CC)C(=O)[C@H]1C[C@H](CC(=O)NCc2ccc(OC)c(OC)c2)C(=O)N2CCc3c([nH]c4ccc(Cl)cc34)[C@]12C was read as hERG WT inh 14.8, uPA generation 10µM*, KCNH2 3.1 inh 2.2, S-ASM inh -13.8%, MmCpn inh 1.2% and p53 reactivation -7.6%.
`O=C(NCc1cccs1)c1cc(C2CC2)on1` gave hERG WT inh -7.2, uPA generation inconclusive, KCNH2 3.1 inh -27.4, S-ASM inh 3.5%, MmCpn inh -1.3% and p53 reactivation 20.0%.
O=C(NCC1=C(c2ccc3ccccc3c2)C[C@@H]2CC[C@H]1N2Cc1ccco1)c1ccncc1 was read as hERG WT inh 16.3 and KCNH2 3.1 inh -31.3.
Screening CCCCNC(=O)c1onc(CCl)c1C(=O)OC returned hERG WT inh -4.1, uPA generation inconclusive, KCNH2 3.1 inh -20.9, S-ASM inh 4.1%, MmCpn inh 0.6% and p53 reactivation -10.2%.
`CS(=O)(=O)Nc1cccc(C2=NN(C(=O)c3ccco3)C(c3cccs3)C2)c1` (stereo unspecified) gave hERG WT inh 0.3, uPA generation inconclusive, KCNH2 3.1 inh -19.5, S-ASM inh -2.4%, MmCpn inh 2.9% and p53 reactivation -40.7%.
For COc1ccc(CNCCc2c(C)[nH]c3ccc(OC(F)(F)F)cc23)c(OC)c1 the results were hERG WT inh 4.2, uPA generation -7.5%, KCNH2 3.1 inh -77.7*, S-ASM inh -6.1%, MmCpn inh -3.1% and p53 reactivation 0.3%.
For O=C(Nc1nnc(-c2ccc3c(c2)CCCC3)o1)c1ccccc1 the results were hERG WT inh 1.4, uPA generation 10µM*, KCNH2 3.1 inh 15.9, S-ASM inh -3.6%, MmCpn inh 1.1% and p53 reactivation 10.8%.
For CN1CCN(CC(=O)Nc2ccc([N+](=O)[O-])cc2C(=O)c2ccccc2)CC1 the results were hERG WT inh -102.8*, uPA generation -2.6%, KCNH2 3.1 inh -110.3*, S-ASM inh -2.8%, MmCpn inh -0.9% and p53 reactivation 1.7%.
N#Cc1ccc(N2CCNCC2)c(F)c1 was read as hERG WT inh inconclusive, uPA generation 1.2%, KCNH2 3.1 inh -76.1*, S-ASM inh 0.0%, MmCpn inh -0.5% and p53 reactivation 2.9%.
